Experimental findings from PubChem BioAssay (NCI) are described below.

What all share (test): NCI-60 one-dose screen, 48 h (100 = growth as untreated, 0 = no growth, -100 = all killed)
The subject of one assay is RPMI-8226 leukemia. The conditions noted are these: 10 µM unless noted.
In another assay the test system is OVCAR-8 ovarian. The settings on record: 10 µM unless noted.
For another assay, the system named is OVCAR-5 ovarian. The conditions noted are these: 10 µM unless noted.
The test system of a further assay is OVCAR-4 ovarian. The conditions noted are these: 10 µM unless noted.
Another assay relates to SK-OV-3 ovarian. The conditions noted are these: 10 µM unless noted.
The subject of the next assay is IGROV1 ovarian. The settings on record: 10 µM unless noted.
The test system of a further assay is OVCAR-3 ovarian. The settings on record: 10 µM unless noted.
The subject of the next assay is HS 578T breast. The conditions noted are these: 10 µM unless noted.
The test system of another assay is NCI/ADR-RES ovarian. The conditions noted are these: 10 µM unless noted.
The subject of the next assay is T-47D breast. The settings on record: 10 µM unless noted.
A further assay relates to BT-549 breast. The conditions noted are these: 10 µM unless noted.
The next assay relates to MDA-MB-435 melanoma. The settings on record: 10 µM unless noted.
A further assay has as its system SW-620 colon. The conditions noted are these: 10 µM unless noted.
Another assay concerns MCF7 breast. The settings on record: 10 µM.
The next assay concerns HCT-116 colon. The settings on record: 10 µM unless noted.
The next assay deals with HCC-2998 colon. The conditions noted are these: 10 µM unless noted.
The subject of a further assay is KM12 colon. The conditions noted are these: 10 µM unless noted.

Each structure is given as a SMILES string. This is part of a sample that, as a whole, favours compounds with a hit. Of some 83,000 tested, about 20% had one in any assay.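 Percent growth is the endpoint: 0 to 100 indicates growth inhibition (40 means 60% inhibition), 0 means no net growth, and negative values indicate cell death.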 A number with no mark means an inactive call. Activity calls are given as the source filed them. How the source made its calls: active means growth percent below 10; inactive means the rest.

Regarding `CC(=O)c1ccc2oc(=O)n(Cc3ccc(C#N)cc3)c(=O)c2c1`, the growth with RPMI-8226 leukemia was 106%; with OVCAR-8 ovarian it was 103%; with OVCAR-5 ovarian, 103%; with OVCAR-4 ovarian, 96.3%; in the assay on SK-OV-3 ovarian it was 119%; in the assay on IGROV1 ovarian, 108%. Moreover, the growth in the assay on OVCAR-3 ovarian is 117%; in the assay with HS 578T breast, 103%; in the assay on NCI/ADR-RES ovarian it was 110%; in the assay on T-47D breast, 104%; in the assay with BT-549 breast, 102%; with MDA-MB-435 melanoma, 99.3%. Besides, the growth in the assay with SW-620 colon was 100%; with MCF7 breast, 98.9%; with HCT-116 colon it was 110%; in the assay on HCC-2998 colon, 102%; with KM12 colon, 102%.
For the compound `COc1ccc(C)c2sc(N(Cc3cccnc3)C(=O)c3ccc(C#N)cc3)nc12`, the growth with RPMI-8226 leukemia was 8.4% (active); with OVCAR-8 ovarian it was -10.5% (active); with OVCAR-5 ovarian, 24.3%; in the assay on OVCAR-4 ovarian, 14.3%; with SK-OV-3 ovarian, 12.6%; with IGROV1 ovarian, -14.3% (active). The growth with OVCAR-3 ovarian was 15.1%; in the assay with HS 578T breast, -1.42% (active); in the assay on NCI/ADR-RES ovarian it was 9.32% (active); in the assay on T-47D breast it was -0.727% (active); in the assay with BT-549 breast, 21.7%; in the assay on MDA-MB-435 melanoma, 10.1%. Besides, the growth in the assay with SW-620 colon was 10.8%; in the assay on MCF7 breast, 3.83% (active); in the assay with HCT-116 colon it was 13.2%; with HCC-2998 colon, 10.9%; with KM12 colon it was 18.2%.
Turning to `CCOC(=O)c1c(C=O)nc2ccccc2c1/C=C/c1ccc(Cl)cc1`, the growth in the assay with RPMI-8226 leukemia is 85.7%; in the assay with OVCAR-8 ovarian, 104%; in the assay on OVCAR-5 ovarian, 101%; with OVCAR-4 ovarian it was 85.6%; with SK-OV-3 ovarian, 95.1%; in the assay on IGROV1 ovarian it was 80.9%. The growth with OVCAR-3 ovarian was 98.6%; with HS 578T breast, 90.6%; in the assay on NCI/ADR-RES ovarian it was 103%; in the assay with T-47D breast it was 86.2%; in the assay with BT-549 breast, 99.6%; in the assay on MDA-MB-435 melanoma, 101%. Also, the growth in the assay on SW-620 colon was 103%; in the assay with MCF7 breast it was 78%; in the assay with HCT-116 colon, 82.4%; in the assay on HCC-2998 colon, 110%; in the assay with KM12 colon, 96.1%.
`Cc1c(-c2noc(-c3ccc([N+](=O)[O-])cc3)n2)no[n+]1[O-]`: the growth is 93.3% in the assay on RPMI-8226 leukemia; 107% in the assay with OVCAR-8 ovarian; 104% in the assay with OVCAR-5 ovarian; 102% in the assay with OVCAR-4 ovarian; 111% with SK-OV-3 ovarian; 89.4% in the assay with IGROV1 ovarian. For the same compound, the growth was 94.4% in the assay on OVCAR-3 ovarian; 104% with HS 578T breast; 96.2% in the assay on NCI/ADR-RES ovarian; 104% in the assay with T-47D breast; 95.7% in the assay on BT-549 breast; 106% in the assay on MDA-MB-435 melanoma. Moreover, the growth was 97.5% in the assay with SW-620 colon; 55.2% with MCF7 breast; 87.5% with HCT-116 colon; 102% in the assay with HCC-2998 colon; 92.2% in the assay with KM12 colon.
Regarding `COc1ccc(C2=Nn3c(NN)nnc3SC2)cc1`, the growth in the assay on RPMI-8226 leukemia is 104%; with OVCAR-8 ovarian it was 96.4%; in the assay with OVCAR-5 ovarian, 108%; in the assay on OVCAR-4 ovarian, 101%; with SK-OV-3 ovarian it was 105%; in the assay with IGROV1 ovarian, 96%. In addition, the growth in the assay with OVCAR-3 ovarian was 111%; in the assay on HS 578T breast, 96%; in the assay with NCI/ADR-RES ovarian it was 102%; in the assay on T-47D breast it was 96.1%; in the assay with BT-549 breast it was 108%; in the assay with MDA-MB-435 melanoma it was 103%. Moreover, the growth in the assay on SW-620 colon was 112%; in the assay with MCF7 breast it was 91.4%; in the assay on HCT-116 colon, 112%; in the assay on HCC-2998 colon, 111%; with KM12 colon it was 101%.
For the compound `CC/C(=C(\CC)c1ccc(OCC[N+](C)(C)C)cc1)c1ccc(OC)cc1`, the growth with RPMI-8226 leukemia was 31.1%; with OVCAR-8 ovarian, 53%; in the assay on OVCAR-5 ovarian, 102%; in the assay on OVCAR-4 ovarian it was 68.5%; with SK-OV-3 ovarian, 86.9%; in the assay on IGROV1 ovarian, 68.8%. For the same compound, the growth was 51.3% in the assay with OVCAR-3 ovarian; 72.3% in the assay with HS 578T breast; 107% in the assay on NCI/ADR-RES ovarian; 59% in the assay with T-47D breast; 74.5% in the assay on BT-549 breast; 86% with MDA-MB-435 melanoma. In addition, the growth is 68.5% in the assay with SW-620 colon; 89% in the assay with MCF7 breast; 48.9% with HCT-116 colon; 47.9% in the assay on HCC-2998 colon; 51.3% in the assay with KM12 colon.
Consider `CCCCCCc1cc2cc(-c3csc(/C=C/c4ccccc4)n3)c(=O)oc2cc1O`, for which the growth with RPMI-8226 leukemia is -1.82% (active); with OVCAR-8 ovarian, 20%; in the assay on OVCAR-5 ovarian it was 81.7%; with OVCAR-4 ovarian, 36.8%; with SK-OV-3 ovarian it was 47%; with IGROV1 ovarian, 37.2%. Moreover, the growth is 2.25% (active) in the assay with OVCAR-3 ovarian; 3.39% (active) in the assay on HS 578T breast; 20.2% in the assay with NCI/ADR-RES ovarian; 5.5% (active) in the assay with T-47D breast; 41.4% in the assay on BT-549 breast; -72.2% (active) with MDA-MB-435 melanoma. The growth in the assay on SW-620 colon was 1.96% (active); with MCF7 breast, 8.1% (active); in the assay with HCT-116 colon, 12%; in the assay with HCC-2998 colon, -25.1% (active); in the assay with KM12 colon, 15.8%.
For the compound `C1=CC2(C=C1)OC21CCC2(C=CC3(C2)OC3C2CCCCC2)CC1` (stereo unspecified), the growth was 103% in the assay on RPMI-8226 leukemia; 107% in the assay with OVCAR-8 ovarian; 104% in the assay on OVCAR-5 ovarian; 103% in the assay on OVCAR-4 ovarian; 109% in the assay with SK-OV-3 ovarian; 107% in the assay with IGROV1 ovarian. In addition, the growth is 110% with OVCAR-3 ovarian; 103% in the assay with HS 578T breast; 98.4% with NCI/ADR-RES ovarian; 104% in the assay with T-47D breast; 107% with BT-549 breast; 97.4% in the assay on MDA-MB-435 melanoma. The growth is 109% with SW-620 colon; 106% in the assay on MCF7 breast; 101% with HCT-116 colon; 105% with HCC-2998 colon; 105% in the assay on KM12 colon.
